Screens (PubChem)
Pf Dd2 growth: inhibitors of Plasmodium falciparum Dd2 growth | P. falciparum Dd2 growth, SYBR Green, 72 h | Potency, µM (series often up to 28.9 µM), inactives show top-dose activity, negative = inhibition, actives largely listed as inhibitors | hit rate 4.3% among 120,000 | AID 1347417; active means well fitted inhibition curve with a large enough effect;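 further: plate controls were DMSO vehicle for no effect and reference drug for full effect; nearly all actives have a fitted effect of over 65% in size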
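Readout: SYBR Green fluorescence, 485 nm excitation, 535 nm emission, after ~16 h lysis at 37C. Before that, Dd2-infected red cells (2.5% hematocrit) grew 72 h with compound, 29 uM top final concentration.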
Active calls of the source: *; i = inactive; [ ] = another dose, or the depositor's remark. The entries come from a sample that favours hits as a whole. Potency means the concentration at half of the fitted maximal effect.

SMILES	Pf Dd2 growth
CC(C)(C)c1ccc(-c2cc(C[C@H]3CNCC[C@H]3CC(=O)NCc3ccc(F)cc3)no2)cc1	-3%
COc1ccc(CN2CCCCCNC(=O)CC2c2ccccc2)cc1Cn1ccnc1 (stereo not drawn)	2µM*
O=C(CCc1ccccc1)N1CCC2(CC1)NC(=O)N(c1ccccc1)N2	-15%
COC1C(=O)N(C2CCN(Cc3cn(C)c4ccccc34)CC2)C12CCOCC2 (stereo not drawn)	i
O=C(C1CCOCC1)N1CCC(Oc2nccnc2N2CCOCC2)C1 (stereo not drawn)	55%
COc1ccc(C(=O)NCCc2noc(-c3ccncc3)n2)cn1	2.5µM*
Cc1cc(N2CCCCC2)nc2ccc(NC(=O)CCC(=O)N3CCN(c4ccccc4)CC3)cc12	-26%
O=C(c1ccc(=O)[nH]c1)N1CCCC(CCc2cccc(C(F)(F)F)c2)C1 (stereo not drawn)	-14%
NC(=O)Cc1c[nH]c2ncc(-c3ccc(F)cc3)cc12	i
Cc1cc(C)n(CC(=O)NCc2cc(N3CCOCC3)ncn2)c(=O)n1	-6%
c1ccc(-c2nnc3ccc(Nc4ccc(N5CCOCC5)cc4)nn23)nc1	i
OC1(c2csc(CN3CCN(c4ccccn4)CC3)n2)CCN(Cc2ccc(F)cc2)CC1	5µM*
COc1ccc(N2Cc3c(NCCc4ccc(Cl)cc4)ncnc3N(C)CC2=O)cc1	i
Cc1cc(C)n(Cc2ccc(C(=O)N3CCCCCCNC(=O)CC3)o2)n1	-25%
Cc1noc(C)c1S(=O)(=O)NCC(=O)N1CCCCCNC(=O)CC1c1ccccc1 (stereo not drawn)	10%
CCOc1ccc(C2C(C(=O)Nc3ccccc3)=C(C)Nc3nc(-c4ccccc4Cl)nn32)cc1OC (stereo not drawn)	8.9µM*
COCCN(Cc1ccncc1)C(=O)C1CCN(C(=O)C2CC2)CC1	29%
CCCCN1C(=O)c2ccccc2C(C(=O)NC(C)C)C12CCCCC2 (stereo not drawn)	-23%
COc1ccccc1-c1ccnc(-c2nnc(C)n2Cc2ccncc2)c1	-24%[44.1 µM]
O=C1[C@H]2CN(Cc3ccc(F)cc3Cl)C[C@H]2C(=O)N1Cc1ccc2c(c1)OCO2	-2%
CC(=O)c1ccc(NC(=O)c2cc(S(=O)(=O)N3CCCCCC3)cn2C)cc1	8%
NC1CC(c2cc(N3CCN(CCOc4ccccc4)CC3)ncn2)C1 (stereo not drawn)	i
Cc1cccc(Cn2c(SCc3ccc(C(=O)NCCc4ccccc4)cc3)nc3ccncc32)c1	3.2µM*
COc1ccc(-c2cc(N3CCCC(NC(=O)c4ccccc4)C3)n[nH]2)cc1 (stereo not drawn)	i
COc1ccc(NC(=O)c2c(OC)cc(=O)n3c2CCCC3)c(C)c1	8%
SMILES	Pf Dd2 growth
COCCN1C(=O)[C@@H]2C[C@@H](CN2Cc2ccccc2)Oc2ccccc21	i
Cc1ccc(-c2[nH]ncc2CN)cc1	-24%
CCn1cc(S(=O)(=O)N2CC(Oc3ccc(-c4nc(C)no4)cc3)C2)cn1	i[5.79 µM]
O=C(CC[C@H]1NC(=O)c2ccccc2NC1=O)NCCc1ccccn1	-14%
Cc1c(C(=O)Nc2ccc(F)c(C(F)(F)F)c2)sc2nc(-c3ccccc3)cn12	11µM*
Cc1ccc(C(=O)N2CC[C@H](c3n[nH]c(C)n3)[C@H](NC(=O)C3CCOCC3)C2)cc1	-2%
CC(=O)c1ccc(NC(=O)c2ccc(-c3nc(CSc4ccccc4)c(C)o3)cc2)cc1	-24%
CS(=O)(=O)N1CCCCCNC(=O)CC1c1ccccc1 (stereo not drawn)	0%
O[C@@H]1CCN(Cc2nc(C3(O)CCN(Cc4ccccc4F)CC3)cs2)C1	-17%[44.1 µM]
CC(=O)N1CCCc2ccc(NS(=O)(=O)c3ccc(C)c(C)c3)cc21	17%
CC1=C[C@@H](CNC(=O)c2cncnc2)[C@H](C(C)C)C[C@H]1CC(=O)NC1CCCC1	-23%[44.1 µM]
COc1ccc(Nc2c(-c3ccco3)nc3cccc(C)n23)cc1	-18%
COCC(=O)N[C@@H]1CN(Cc2ccco2)CC[C@@H]1c1n[nH]c(C)n1	6%
COc1ccc(C(=O)N[C@@H]2CCC[C@@H]2C(=O)N2CCN(c3ccccc3F)CC2)cc1	10µM*
Cc1ccc(C)c(NC(=O)Nc2cc3c(cc2N2CCCCC2)n(C)c(=O)n3C)c1	10µM*
COc1ccccc1Nc1c2c(nc3ccc(NC(=O)c4cccc(OC)c4OC)cc13)CCCC2	5.6µM*
COc1cccc(CN2CCCC3(CCN(S(=O)(=O)N(C)C)C3)C2=O)c1 (stereo not drawn)	-2%
CCC1(N2CCN(C(=O)c3ccc(C(F)(F)F)cc3)CC2)CCN(S(C)(=O)=O)C1 (stereo not drawn)	-11%
CCn1ncc(N2CCC(NC(=O)c3ccc(C)c(C)c3)CC2)cc1=O	-10%
CCCN(CC1CC1)C(=O)c1c(OCC2CC2)cc(=O)n2c1CCCCC2	15%
Cc1cn2nc(C(=O)N3CCC(NC(=O)c4cccc(C#N)c4)CC3)cc2c(=O)[nH]1	2.8µM*
COc1ccc(-c2noc(CN3CCCCC3c3cccc(F)c3)n2)c(OC)c1OC (stereo not drawn)	-19%
N[C@@H]1CC[C@H](C(=O)N2CCC(c3nccn3Cc3ccncc3)CC2)C1	0%
COCc1cc(C[C@@H]2CC[C@H](O)[C@@H](CNCc3cccc(OC)c3)O2)no1	-3%[44.1 µM]
